# From article PMC7862700, “An all-to-all approach to the identification of sequence-specific readers for epigenetic DNA modifications on cytosine”
# Key:
# Assay in all cases: DAPPL (digital affinity profiling via proximity ligation, sequencing); 10 mM Tris-HCl pH 7.5, 50 mM NaCl, 1 mM DTT, 4% glycerol, room temperature, 30 min; GST-TFs on glutathione beads, 16-mer random dsDNA library, 0.1% formaldehyde crosslink after washing; high values mean tight binding
# [1] = molecular target: T1, FLI1 (Homo sapiens, UniProt Q01543 1-452); conditions: protein: recombinant; tags: N-terminal GST; dsDNA, one strand shown
# T1 sequence: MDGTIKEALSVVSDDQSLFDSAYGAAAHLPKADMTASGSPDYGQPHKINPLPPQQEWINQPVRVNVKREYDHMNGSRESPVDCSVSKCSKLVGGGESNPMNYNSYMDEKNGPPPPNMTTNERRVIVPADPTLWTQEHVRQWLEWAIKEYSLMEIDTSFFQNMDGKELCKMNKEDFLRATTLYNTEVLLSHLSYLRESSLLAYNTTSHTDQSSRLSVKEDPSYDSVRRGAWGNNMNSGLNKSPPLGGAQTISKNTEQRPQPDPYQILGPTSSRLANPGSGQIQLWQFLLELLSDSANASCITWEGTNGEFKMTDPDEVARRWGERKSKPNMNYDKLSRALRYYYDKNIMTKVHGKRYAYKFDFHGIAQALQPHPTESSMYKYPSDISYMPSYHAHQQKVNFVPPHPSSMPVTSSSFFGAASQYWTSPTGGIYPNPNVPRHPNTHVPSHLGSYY
# Outline: (§1)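 GST fusions of human transcription factors were expressed in yeast and captured with glutathione beads. Once given DNA barcodes and pooled alongside a tag-only sample, they were incubated for 30 min at room temperature with 200 nmole of a random double-stranded 16-mer DNA library in Tris/NaCl/DTT/glycerol buffer, then washed, crosslinked (0.1% formaldehyde), proximity-ligated, PCR-amplified and sequenced on an Illumina NextSeq500. The binding signal of each hexamer is its read frequency for a factor divided by its frequency for the tag-only sample.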
# [2] = molecular target: T2, ELK1 (Homo sapiens, UniProt P19419 1-428); conditions: protein: recombinant; tags: N-terminal GST; dsDNA, one strand shown
# T2 sequence: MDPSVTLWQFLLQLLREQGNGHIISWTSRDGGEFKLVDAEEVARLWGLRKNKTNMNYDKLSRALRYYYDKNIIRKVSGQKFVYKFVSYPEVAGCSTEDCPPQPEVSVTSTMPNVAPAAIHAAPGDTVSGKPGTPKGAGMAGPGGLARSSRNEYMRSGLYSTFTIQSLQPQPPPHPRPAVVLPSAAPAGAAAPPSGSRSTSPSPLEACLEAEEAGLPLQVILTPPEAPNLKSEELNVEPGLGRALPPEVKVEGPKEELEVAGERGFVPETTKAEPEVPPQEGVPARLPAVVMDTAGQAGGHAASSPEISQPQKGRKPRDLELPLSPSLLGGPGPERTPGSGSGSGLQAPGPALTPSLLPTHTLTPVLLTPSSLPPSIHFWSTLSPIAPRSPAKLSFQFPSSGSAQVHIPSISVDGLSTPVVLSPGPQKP
# Outline: as §1
# [3] = molecular target: T3, GABPA (Homo sapiens, UniProt Q06546 1-454); conditions: protein: recombinant; tags: N-terminal GST; dsDNA, one strand shown
# T3 sequence: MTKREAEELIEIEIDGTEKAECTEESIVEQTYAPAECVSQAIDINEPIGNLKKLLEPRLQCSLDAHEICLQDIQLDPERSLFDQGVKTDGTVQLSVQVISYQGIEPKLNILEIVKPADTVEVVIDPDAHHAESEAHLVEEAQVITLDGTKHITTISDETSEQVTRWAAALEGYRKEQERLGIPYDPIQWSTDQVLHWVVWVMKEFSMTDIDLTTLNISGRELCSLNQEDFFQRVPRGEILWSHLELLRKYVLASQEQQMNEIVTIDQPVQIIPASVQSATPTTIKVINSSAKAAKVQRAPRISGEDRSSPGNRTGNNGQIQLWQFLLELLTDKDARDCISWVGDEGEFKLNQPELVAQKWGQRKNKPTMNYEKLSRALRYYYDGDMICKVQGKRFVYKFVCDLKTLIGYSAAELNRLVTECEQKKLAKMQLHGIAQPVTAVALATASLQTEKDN
# Outline: as §1
# [4] = molecular target: T4, ERG (Homo sapiens, UniProt P11308 1-479); conditions: protein: recombinant; tags: N-terminal GST; dsDNA, one strand shown
# T4 sequence: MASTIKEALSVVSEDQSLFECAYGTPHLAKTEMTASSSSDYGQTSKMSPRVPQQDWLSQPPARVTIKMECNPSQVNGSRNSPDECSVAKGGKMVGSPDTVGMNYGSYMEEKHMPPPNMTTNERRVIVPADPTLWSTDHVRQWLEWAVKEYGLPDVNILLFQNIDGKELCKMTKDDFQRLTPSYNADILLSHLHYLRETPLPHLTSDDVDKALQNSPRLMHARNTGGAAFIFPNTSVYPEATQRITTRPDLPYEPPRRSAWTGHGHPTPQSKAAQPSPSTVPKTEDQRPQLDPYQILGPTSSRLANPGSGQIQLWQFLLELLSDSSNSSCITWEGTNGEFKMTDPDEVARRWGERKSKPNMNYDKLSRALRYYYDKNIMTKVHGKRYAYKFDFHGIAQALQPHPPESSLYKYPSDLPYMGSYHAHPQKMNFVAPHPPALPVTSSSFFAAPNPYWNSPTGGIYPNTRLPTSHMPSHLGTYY
# Outline: as §1
# [5] = molecular target: ELF1 (Homo sapiens, UniProt P32519 1-619); conditions: protein: recombinant; tags: N-terminal GST; dsDNA, one strand shown
# Sequence of ELF1 (P32519 whole entry): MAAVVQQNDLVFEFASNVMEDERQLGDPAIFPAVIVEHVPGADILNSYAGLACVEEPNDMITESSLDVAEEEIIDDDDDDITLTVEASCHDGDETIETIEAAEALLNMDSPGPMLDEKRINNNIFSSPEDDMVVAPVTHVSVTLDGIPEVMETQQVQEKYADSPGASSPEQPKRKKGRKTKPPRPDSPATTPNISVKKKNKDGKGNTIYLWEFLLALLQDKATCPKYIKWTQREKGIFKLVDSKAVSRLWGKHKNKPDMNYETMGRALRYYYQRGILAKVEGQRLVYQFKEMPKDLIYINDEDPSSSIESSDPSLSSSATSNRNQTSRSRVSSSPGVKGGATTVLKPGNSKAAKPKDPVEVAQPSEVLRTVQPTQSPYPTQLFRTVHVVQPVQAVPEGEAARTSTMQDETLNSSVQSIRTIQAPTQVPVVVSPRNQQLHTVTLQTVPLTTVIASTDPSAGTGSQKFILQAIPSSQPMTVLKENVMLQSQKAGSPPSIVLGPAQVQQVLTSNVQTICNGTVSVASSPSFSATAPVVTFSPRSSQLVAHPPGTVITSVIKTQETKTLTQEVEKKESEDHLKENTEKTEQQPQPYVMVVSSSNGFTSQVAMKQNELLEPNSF
# Outline: as §1
# [6] = molecular target: T5, EHF (Homo sapiens, UniProt Q9NZC4 1-300); conditions: protein: recombinant; tags: N-terminal GST; dsDNA, one strand shown
# T5 sequence: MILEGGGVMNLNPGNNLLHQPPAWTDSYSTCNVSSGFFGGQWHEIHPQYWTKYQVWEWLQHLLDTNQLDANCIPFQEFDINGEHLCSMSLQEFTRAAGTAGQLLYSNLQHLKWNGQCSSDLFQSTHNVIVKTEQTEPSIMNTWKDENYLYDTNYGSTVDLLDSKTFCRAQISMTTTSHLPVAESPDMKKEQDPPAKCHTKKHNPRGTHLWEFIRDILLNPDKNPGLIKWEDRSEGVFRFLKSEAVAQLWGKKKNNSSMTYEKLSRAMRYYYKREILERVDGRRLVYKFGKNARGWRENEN
# Outline: as §1
# [7] = molecular target: SPI1 (Homo sapiens, UniProt P17947 1-270); conditions: protein: recombinant; tags: N-terminal GST; dsDNA, one strand shown
# Outline: as §1
# [8] = molecular target: SPIB (Homo sapiens, UniProt Q01892 1-262); conditions: protein: recombinant; tags: N-terminal GST; dsDNA, one strand shown
# Sequence of SPIB (Q01892 whole entry): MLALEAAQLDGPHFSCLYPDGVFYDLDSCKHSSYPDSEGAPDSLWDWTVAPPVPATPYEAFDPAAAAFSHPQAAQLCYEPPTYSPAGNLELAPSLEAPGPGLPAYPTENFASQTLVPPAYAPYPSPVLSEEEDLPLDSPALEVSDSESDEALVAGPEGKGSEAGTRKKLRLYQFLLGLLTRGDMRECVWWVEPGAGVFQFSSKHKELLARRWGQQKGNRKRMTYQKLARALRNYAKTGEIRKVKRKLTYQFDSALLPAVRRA
# Outline: as §1
# [9] = molecular target: T6, ELK3 (Homo sapiens, UniProt P41970 1-407); conditions: protein: recombinant; tags: N-terminal GST; dsDNA, one strand shown
# T6 sequence: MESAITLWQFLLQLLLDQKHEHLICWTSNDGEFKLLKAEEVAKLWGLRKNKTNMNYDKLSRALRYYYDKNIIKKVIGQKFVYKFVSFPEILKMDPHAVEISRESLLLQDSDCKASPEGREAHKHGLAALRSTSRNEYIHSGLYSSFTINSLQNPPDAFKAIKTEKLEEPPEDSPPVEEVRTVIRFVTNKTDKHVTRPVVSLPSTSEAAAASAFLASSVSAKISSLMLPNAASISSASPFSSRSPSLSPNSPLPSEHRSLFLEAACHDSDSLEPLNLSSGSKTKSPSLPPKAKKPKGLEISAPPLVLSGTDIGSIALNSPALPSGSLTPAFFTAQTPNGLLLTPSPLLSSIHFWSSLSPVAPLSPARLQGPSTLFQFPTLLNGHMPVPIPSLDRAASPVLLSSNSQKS
# Outline: as §1
# [10] = molecular target: T7, FEV (Homo sapiens, UniProt Q99581 1-238); conditions: protein: recombinant; tags: N-terminal GST; dsDNA, one strand shown
# T7 sequence: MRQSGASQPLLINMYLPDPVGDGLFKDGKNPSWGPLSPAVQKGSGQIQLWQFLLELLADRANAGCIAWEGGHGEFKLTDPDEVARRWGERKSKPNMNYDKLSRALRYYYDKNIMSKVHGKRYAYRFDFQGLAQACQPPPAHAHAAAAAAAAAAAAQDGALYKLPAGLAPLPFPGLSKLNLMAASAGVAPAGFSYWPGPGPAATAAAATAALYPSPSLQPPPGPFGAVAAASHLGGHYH
# Outline: as §1
# [11] = molecular target: ETV5 (Homo sapiens, UniProt P41161 1-510); conditions: protein: recombinant; tags: N-terminal GST; dsDNA, one strand shown
# Sequence of ETV5 (P41161 whole entry): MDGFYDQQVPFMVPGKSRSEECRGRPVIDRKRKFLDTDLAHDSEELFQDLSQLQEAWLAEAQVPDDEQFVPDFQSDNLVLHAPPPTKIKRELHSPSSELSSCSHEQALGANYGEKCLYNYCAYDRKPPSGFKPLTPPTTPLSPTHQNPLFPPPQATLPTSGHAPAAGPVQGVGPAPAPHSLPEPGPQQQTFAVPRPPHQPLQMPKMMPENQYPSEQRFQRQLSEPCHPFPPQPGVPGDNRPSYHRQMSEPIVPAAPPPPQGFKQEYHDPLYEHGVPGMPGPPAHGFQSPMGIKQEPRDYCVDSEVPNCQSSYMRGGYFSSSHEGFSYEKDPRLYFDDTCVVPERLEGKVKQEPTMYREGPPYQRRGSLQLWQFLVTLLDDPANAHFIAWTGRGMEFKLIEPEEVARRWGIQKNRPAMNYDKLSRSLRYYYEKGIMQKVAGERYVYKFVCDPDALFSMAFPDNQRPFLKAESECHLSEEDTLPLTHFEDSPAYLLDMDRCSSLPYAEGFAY
# Outline: as §1
# [12] = molecular target: HSF1 (Homo sapiens, UniProt Q00613 1-529); conditions: protein: recombinant; tags: N-terminal GST; chain copies: 3; dsDNA, one strand shown
# Sequence of HSF1 (Q00613 whole entry): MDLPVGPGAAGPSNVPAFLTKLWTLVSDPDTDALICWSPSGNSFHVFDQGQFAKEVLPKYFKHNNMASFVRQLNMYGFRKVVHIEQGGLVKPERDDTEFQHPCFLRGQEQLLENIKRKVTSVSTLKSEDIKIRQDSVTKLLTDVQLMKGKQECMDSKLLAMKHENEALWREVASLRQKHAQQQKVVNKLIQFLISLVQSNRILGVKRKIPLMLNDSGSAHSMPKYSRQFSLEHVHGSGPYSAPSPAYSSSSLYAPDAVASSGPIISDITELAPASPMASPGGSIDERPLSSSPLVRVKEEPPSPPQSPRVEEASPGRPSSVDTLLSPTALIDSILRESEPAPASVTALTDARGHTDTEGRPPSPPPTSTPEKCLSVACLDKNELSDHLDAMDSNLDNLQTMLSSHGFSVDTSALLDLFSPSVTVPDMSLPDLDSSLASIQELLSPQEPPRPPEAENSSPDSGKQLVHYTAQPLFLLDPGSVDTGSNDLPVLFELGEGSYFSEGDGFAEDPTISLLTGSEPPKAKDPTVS
# Outline: as §1
# [13] = molecular target: T8, SPIC (Homo sapiens, UniProt Q8N5J4 1-248); conditions: protein: recombinant; tags: N-terminal GST; dsDNA, one strand shown
# T8 sequence: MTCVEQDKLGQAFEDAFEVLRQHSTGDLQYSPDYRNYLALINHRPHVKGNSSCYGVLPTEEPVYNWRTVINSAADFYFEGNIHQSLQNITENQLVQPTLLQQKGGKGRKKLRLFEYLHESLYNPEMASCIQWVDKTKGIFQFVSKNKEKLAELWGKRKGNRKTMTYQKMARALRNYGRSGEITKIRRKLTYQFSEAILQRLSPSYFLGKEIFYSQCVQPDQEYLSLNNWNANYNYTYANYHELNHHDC
# Outline: as §1
# [14] = molecular target: ELF4 (Homo sapiens, UniProt Q99607 1-663); conditions: protein: recombinant; tags: N-terminal GST; dsDNA, one strand shown
# Sequence of ELF4 (Q99607 whole entry): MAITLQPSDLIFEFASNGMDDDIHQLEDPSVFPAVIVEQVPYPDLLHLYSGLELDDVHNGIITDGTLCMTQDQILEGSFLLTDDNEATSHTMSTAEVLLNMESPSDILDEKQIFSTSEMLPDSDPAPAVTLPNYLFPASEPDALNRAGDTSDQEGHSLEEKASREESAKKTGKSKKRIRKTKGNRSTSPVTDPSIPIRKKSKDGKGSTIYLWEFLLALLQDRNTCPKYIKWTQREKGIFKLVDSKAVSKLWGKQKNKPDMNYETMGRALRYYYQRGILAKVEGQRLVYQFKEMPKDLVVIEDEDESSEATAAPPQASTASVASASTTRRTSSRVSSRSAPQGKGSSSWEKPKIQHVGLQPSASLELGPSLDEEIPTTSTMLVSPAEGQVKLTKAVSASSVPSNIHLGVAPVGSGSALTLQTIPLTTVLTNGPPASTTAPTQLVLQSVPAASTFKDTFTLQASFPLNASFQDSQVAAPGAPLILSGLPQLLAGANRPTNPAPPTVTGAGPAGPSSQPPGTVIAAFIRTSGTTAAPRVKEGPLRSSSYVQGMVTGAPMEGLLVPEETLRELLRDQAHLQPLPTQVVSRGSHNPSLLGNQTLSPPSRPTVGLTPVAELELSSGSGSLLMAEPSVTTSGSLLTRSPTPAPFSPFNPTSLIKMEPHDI
# Outline: as §1
# [15] = molecular target: T9, ELK4 (Homo sapiens, UniProt P28324-2 1-405); conditions: protein: recombinant; tags: N-terminal GST; dsDNA, one strand shown
# T9 sequence: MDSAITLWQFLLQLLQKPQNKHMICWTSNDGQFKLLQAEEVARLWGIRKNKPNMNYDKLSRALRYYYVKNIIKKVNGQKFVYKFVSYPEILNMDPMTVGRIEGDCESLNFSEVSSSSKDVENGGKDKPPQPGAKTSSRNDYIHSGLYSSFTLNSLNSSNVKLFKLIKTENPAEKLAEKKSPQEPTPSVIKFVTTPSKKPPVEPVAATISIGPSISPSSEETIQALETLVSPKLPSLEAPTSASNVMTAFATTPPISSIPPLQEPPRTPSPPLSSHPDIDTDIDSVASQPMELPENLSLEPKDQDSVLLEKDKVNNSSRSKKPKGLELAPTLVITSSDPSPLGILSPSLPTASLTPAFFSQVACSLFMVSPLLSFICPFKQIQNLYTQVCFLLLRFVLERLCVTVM
# Outline: as §1
# [16] = molecular target: T10, ETV2 (Homo sapiens, UniProt O00321 1-342); conditions: protein: recombinant; tags: N-terminal GST; dsDNA, one strand shown
# T10 sequence: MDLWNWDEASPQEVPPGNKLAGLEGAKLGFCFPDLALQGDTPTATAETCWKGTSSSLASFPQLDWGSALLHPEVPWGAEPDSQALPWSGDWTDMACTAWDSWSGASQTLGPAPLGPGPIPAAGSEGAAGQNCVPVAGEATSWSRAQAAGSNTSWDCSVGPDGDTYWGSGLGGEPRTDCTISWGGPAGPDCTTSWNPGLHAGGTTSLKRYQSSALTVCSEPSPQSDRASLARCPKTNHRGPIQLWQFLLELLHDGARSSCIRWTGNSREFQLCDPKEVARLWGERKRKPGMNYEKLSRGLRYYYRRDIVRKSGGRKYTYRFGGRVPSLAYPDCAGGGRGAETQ
# Outline: as §1
# [17] = molecular target: T11, ELF3 (Homo sapiens, UniProt P78545 1-371); conditions: protein: recombinant; tags: N-terminal GST; dsDNA, one strand shown
# T11 sequence: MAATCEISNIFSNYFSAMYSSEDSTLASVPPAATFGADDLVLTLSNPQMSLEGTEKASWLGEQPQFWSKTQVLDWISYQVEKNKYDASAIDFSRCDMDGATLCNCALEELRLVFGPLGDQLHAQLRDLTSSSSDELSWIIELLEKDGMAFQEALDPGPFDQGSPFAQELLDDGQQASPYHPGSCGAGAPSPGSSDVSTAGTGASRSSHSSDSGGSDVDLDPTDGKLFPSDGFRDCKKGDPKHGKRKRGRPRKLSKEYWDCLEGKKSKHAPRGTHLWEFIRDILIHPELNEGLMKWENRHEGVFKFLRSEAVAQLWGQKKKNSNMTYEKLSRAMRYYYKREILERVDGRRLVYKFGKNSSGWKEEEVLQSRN
# Outline: as §1
# [18] = molecular target: CRX (Homo sapiens, UniProt O43186 1-299); conditions: protein: recombinant; tags: N-terminal GST; dsDNA, one strand shown
# Sequence of CRX (O43186 whole entry): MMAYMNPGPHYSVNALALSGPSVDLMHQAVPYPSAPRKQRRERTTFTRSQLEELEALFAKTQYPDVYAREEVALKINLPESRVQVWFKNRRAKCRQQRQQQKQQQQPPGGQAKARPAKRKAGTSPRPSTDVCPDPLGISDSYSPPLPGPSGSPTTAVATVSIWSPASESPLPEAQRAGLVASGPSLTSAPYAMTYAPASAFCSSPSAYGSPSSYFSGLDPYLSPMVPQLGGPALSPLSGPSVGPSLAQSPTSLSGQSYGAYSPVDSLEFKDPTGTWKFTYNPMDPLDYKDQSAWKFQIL
# Outline: as §1
# [19] = molecular target: ETV1 (Homo sapiens, UniProt P50549 1-477); conditions: protein: recombinant; tags: N-terminal GST; dsDNA, one strand shown
# Sequence of ETV1 (P50549 whole entry): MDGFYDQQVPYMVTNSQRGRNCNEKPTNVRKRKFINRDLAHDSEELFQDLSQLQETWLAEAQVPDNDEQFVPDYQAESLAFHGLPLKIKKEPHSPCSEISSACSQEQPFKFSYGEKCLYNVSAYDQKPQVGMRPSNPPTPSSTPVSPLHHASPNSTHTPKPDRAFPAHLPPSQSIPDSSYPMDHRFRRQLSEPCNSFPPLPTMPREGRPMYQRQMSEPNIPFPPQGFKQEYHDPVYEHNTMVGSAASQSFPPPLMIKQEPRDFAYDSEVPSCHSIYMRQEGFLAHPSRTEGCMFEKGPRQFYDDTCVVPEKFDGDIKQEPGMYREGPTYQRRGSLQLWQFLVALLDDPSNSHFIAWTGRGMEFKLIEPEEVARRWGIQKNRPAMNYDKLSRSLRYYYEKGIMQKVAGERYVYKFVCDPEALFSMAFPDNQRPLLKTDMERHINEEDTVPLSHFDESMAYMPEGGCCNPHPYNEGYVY
# Outline: as §1
sequence,measurement,setting,value
CAGGAT,binding signal,[1],"1.23 fold enrichment (6-mer frequency, TF over GST control)"
same,binding signal,[2],"1.16 fold enrichment (6-mer frequency, TF over GST control)"
same,binding signal,[3],"1.13 fold enrichment (6-mer frequency, TF over GST control)"
same,binding signal,[4],"1.2 fold enrichment (6-mer frequency, TF over GST control)"
same,binding signal,[5],"1.14 fold enrichment (6-mer frequency, TF over GST control)"
same,binding signal,[6],"1.19 fold enrichment (6-mer frequency, TF over GST control)"
same,binding signal,[7],"1.1 fold enrichment (6-mer frequency, TF over GST control)"
same,binding signal,[8],"1.29 fold enrichment (6-mer frequency, TF over GST control)"
same,binding signal,[9],"1.04 fold enrichment (6-mer frequency, TF over GST control)"
same,binding signal,[10],"1.27 fold enrichment (6-mer frequency, TF over GST control)"
same,binding signal,[11],"1.19 fold enrichment (6-mer frequency, TF over GST control)"
same,binding signal,[12],"1.08 fold enrichment (6-mer frequency, TF over GST control)"
same,binding signal,[13],"1.04 fold enrichment (6-mer frequency, TF over GST control)"
same,binding signal,[14],"1.11 fold enrichment (6-mer frequency, TF over GST control)"
same,binding signal,[15],"1.23 fold enrichment (6-mer frequency, TF over GST control)"
same,binding signal,[16],"1.15 fold enrichment (6-mer frequency, TF over GST control)"
same,binding signal,[17],"1.12 fold enrichment (6-mer frequency, TF over GST control)"
same,binding signal,[18],"1.35 fold enrichment (6-mer frequency, TF over GST control)"
same,binding signal,[19],"1.34 fold enrichment (6-mer frequency, TF over GST control)"
